# Measured values reported in the supplement of paper PMC6555819.
# How the values were obtained:
# Assay in all cases: PBM binding z-score (relative to random genomic background probes); higher = stronger binding; sequences stand for … in GC…GCGATTGACAGCGTAGAATGAAGG
# [1] = test system: FXR:RXRa (NR concentration 270 nM, RXRa partner concentration 90 nM)
# Summary of the method: (§1)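 The probes on custom Agilent 4×180K protein-binding microarrays were double-stranded, with 34-nt variable regions bearing direct-repeat seeds, single-nucleotide variants, half-site ablations and random human genomic background sequences. Incubation lasted 1 h with ligand-free nuclear receptor dimers in PBS pH 7.4, 2% milk, 0.02% Triton X-100, 1 mM DTT, 0.2 mg/mL BSA and 0.4 mg/ml salmon testes DNA. Antibodies against each partner (one per run) detected bound dimers, and fluorescence scans were regression-normalized. Binding z-scores take the random background probes as reference.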
# [2] = test system: LXRa:RXRa (NR concentration 270 nM, RXRa partner concentration 90 nM)
# Summary of the method: as §1
# [3] = test system: LXRa homodimer (NR concentration 270 nM)
# Summary of the method: as §1
# [4] = test system: LXRb:RXRa (NR concentration 270 nM, RXRa partner concentration 90 nM)
# Summary of the method: as §1
# [5] = test system: LXRb homodimer (NR concentration 270 nM)
# Summary of the method: as §1
# [6] = test system: PPARa:RXRa (NR concentration 270 nM, RXRa partner concentration 90 nM)
# Summary of the method: as §1
# [7] = test system: PPARg:RXRa (NR concentration 180 nM, RXRa partner concentration 90 nM)
# Summary of the method: as §1
# [8] = test system: PPARg:RXRa 270nM:90nM, anti-RXR (NR concentration 270 nM, RXRa partner concentration 90 nM)
# Summary of the method: as §1
# [9] = test system: PPARg:RXRa 30nM:10nM, anti-RXR (NR concentration 30 nM, RXRa partner concentration 10 nM)
# Summary of the method: as §1
# [10] = test system: PPARg:RXRa 90nM:30nM, anti-RXR (NR concentration 90 nM, RXRa partner concentration 30 nM)
# Summary of the method: as §1
Sequence,PBM binding z-score [1],PBM binding z-score [2],PBM binding z-score [3],PBM binding z-score [4],PBM binding z-score [5],PBM binding z-score [6],PBM binding z-score [7],PBM binding z-score [8],PBM binding z-score [9],PBM binding z-score [10]
TTACCAAGGTGAGCTGAGGTCATTGATCCAACTC,4.44,4.36,2.23,3.33,-0.78,3.78,1.69,2.46,0.796,1.62
ATCTCTATGTAAGACTCAGTTCAGTGAAGAACGC,-0.0618,0.138,0.304,-0.0643,0.391,-0.231,0.076,-0.0831,-0.162,-0.281
CGAACTAGGTAAGAACAGGACAGTGAAGGATGAT,-0.196,-0.204,-0.208,-0.602,-0.626,0.502,0.928,0.462,0.267,0.273
AGAATGATGTTACCAAAGATCAGGGAAACGCTTG,-0.399,0.968,-0.229,-0.18,-0.38,-0.0184,0.652,0.26,0.0901,0.313
ATACCAAGGTGATCGTAAGGTCGTTGATACTAAC,2.06,1.46,0.729,1.42,-0.157,1.71,0.613,0.737,0.111,0.398
ACTATTAGTTGACTGAGGGCAACCGATACGACGC,0.492,0.678,0.199,0.459,0.656,0.506,0.804,0.0428,0.173,0.117
TCAGACAGGTGACGGTAACTCAGGTACGCAGTCG,-0.0449,0.58,-0.354,0.0924,-0.599,0.857,0.69,1.72,3.16,2.51
TCTTGTACATCAACAGGAGGTTAAGAAAGATCGA,0.517,1.37,0.452,1.13,0.442,1.16,0.195,1.36,3.01,1.9
ATCTCTAGGTAACAAGTTCAGTGAAAGAGAGGAC,0.883,1.09,0.507,0.886,1.21,1.82,1.52,1.92,0.986,1.73
CATACAGGGTCAACTAGGCCAGAGTAGGGACGGC,6.88,4.92,0.472,4.1,0.96,5.82,6.43,5.91,2.49,4.66
TCTGCTAGGTCAGTTGGTCAGCTTACGAGCTGCC,0.94,0.456,-0.755,0.14,0.216,1.29,0.177,1.69,0.977,1.39
ATCGAAAGGACGTGAGGTGAGTATACAGAAAGGC,-0.29,-0.461,-0.29,-0.468,-0.162,-0.116,0.724,-0.318,0.185,-0.252
CGTCCAAGGTCAGCGAGGTCAGTGAATGCCGAGT,6.31,5.26,1.83,4.28,0.00119,5,3.79,4.78,0.896,3.3
ATCTCTAGGTAAAGTTCAGTTAAAGATCGATAGA,1.31,2.28,1.98,1.67,1.22,2.39,3.27,4.32,2.38,3.95
TATGCAGGGTCAAAGGCCAGAGTACGAATGTCGA,7.19,5.51,1.34,4.46,0.828,6.1,7.42,6.8,4.59,6.57
CCAACTAGGTCACGAAAGGTCAAAGTCGAATGAC,7.46,8.21,7.89,7.27,2.78,6.63,9.92,8.01,5.92,8.18
CAAACTATGTCAAGGTCAAAGTCGGTTTGTGCCA,4.77,4.95,4.54,4.26,1.75,4.65,4.09,4.7,2.24,3.82
GCTAGCAGGACATTTGGGTCACTCAATGACGGGC,0.0183,-0.0744,-0.248,-0.0431,-0.72,1.31,0.997,0.479,-0.424,-0.0664
TCTGCTAGGTGAGTTGGTCAGCTAACGAGCTGCC,-0.433,-0.56,-0.902,-0.937,-0.888,-0.304,-0.825,0.406,0.873,0.748
CCTTACGTGTCACTGACAGGTTATAGCATTTGGA,0.791,1.07,0.634,1.18,0.446,1.29,0.601,0.469,0.356,0.704
TCTCGGAGGGCACGAAAGGTCAGAGCTCGACATC,4.52,6.49,2.82,4.29,-0.405,4.24,2.69,3.93,2.36,3.06
CCTGCTATGTCAATGGTCAGCTAAAGCAGCTCGC,-0.419,-0.17,-0.882,-0.227,-0.272,-0.207,0.344,1.53,-0.198,0.923
TTACCAAGGTGCGCTGAGGTCGTTGATCCAACTC,0.911,0.599,0.0298,0.588,-0.404,0.971,-0.397,-0.0544,-0.287,0.0957
TCTTGTAGATCAAAGGTTAACAAAGCCGAAGCCT,1.99,2.08,-0.0148,2.16,0.107,4.9,8.48,8.41,7.57,9.81
